Records with an inconclusive call do not appear. Entries that show only a call come without a potency. Active and inactive are the calls of the source. The call rests on the fitted dose curve; in most records, active means well fitted inhibition curve with a large enough effect; inconclusive means small, poorly fitted or top-dose-only effect; inactive means flat fitted curve, though single readings scatter.
The molecules below were run against Calcium and integrin-binding protein 1 (Homo sapiens) (UniProt Q99828) (assay: Primary qHTS for Identification of Calcium Integrin Binding Protein 1 (CIB1) Competitor (AID 1508620)). Settings: CIB1-GST / FITC-alphaIIb peptide fluorescence polarization; series mostly up to 114 µM.
Chain of Calcium and integrin-binding protein 1 (Homo sapiens) (Q99828 whole entry, looked up): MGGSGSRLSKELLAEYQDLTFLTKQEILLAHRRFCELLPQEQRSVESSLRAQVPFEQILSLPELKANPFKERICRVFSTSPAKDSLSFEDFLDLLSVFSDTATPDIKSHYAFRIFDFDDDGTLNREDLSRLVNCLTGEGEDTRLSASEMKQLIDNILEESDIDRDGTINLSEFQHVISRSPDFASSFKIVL
How it was run: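 CIB1-GST (1 uM final) and compound incubated 15 min at room temperature before adding FITC-alphaIIb peptide tracer (100 nM final). Competition for binding read by fluorescence polarization (ex 480, em 540) after another 15 min at room temperature.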
Potency means the concentration at half of the fitted maximal effect.

Compound	Potency
O=C1c2ccccc2C(=O)N1c1ccccc1O	inactive
CN(C)S(=O)(=O)c1ccc(-c2nc(NCc3ccc(-c4ccnc(C(F)(F)F)c4)cc3)c3ccccc3n2)cc1	inactive
Cc1cccc(-n2cnc3cc(C(=O)N4CCN(C)CC4)ccc32)c1	inactive
Nc1ncc(-c2cccc(-c3nn4c(=O)cc(N5CCNCC5)nc4s3)c2)cn1	inactive
O=C1CCCC2=C1C(c1cccc(Oc3ccccc3)c1)N=C(Nc1nc3ccccc3o1)N2 (stereo not given)	inactive
O=S(=O)(NCC1CN(S(=O)(=O)c2ccc3c(c2)OCCO3)C1)c1c(F)cccc1F	inactive
COc1cnccc1-c1nc(Nc2ccc(F)c(F)c2)c2ccccc2n1	inactive
c1c[nH]c(CNc2ncnc3ccc(-c4ccoc4)cc23)n1	inactive
Cc1ccc(CNc2ncnc3cc(-c4ccc5c(c4)OCO5)ccc23)o1	inactive
O=S(=O)(Nc1ccc(C2CCNCC2)cc1)c1ccc(NCc2cccc(Cl)c2O)cc1	inactive
Cc1ccc(OCCn2c(CCNC(=O)/C=C/c3ccccc3Cl)nc3ccccc32)cc1	inactive
Cc1ccc(-c2ccc(=O)n(CC(=O)N(C)C(C)C(C)C)n2)cc1 (stereo not given)	inactive
c1nc(NCC2CCCCO2)c2cc(-c3ccc4c(c3)OCO4)ccc2n1 (stereo not given)	inactive
Cc1ccc(OCCn2c(CCNC(=O)/C=C/c3cccc(Br)c3)nc3ccccc32)cc1	inactive
O=C(Cc1ccc(Cl)c(Cl)c1)Nc1ccc(S(=O)(=O)Nc2ccccc2)cc1	inactive
O=C(CN1C(=O)N/C(=C\c2cccn2-c2cccc(C(=O)O)c2)C1=O)Nc1ccc(Cl)cc1	inactive
CCOC(=O)c1ccc(-n2cnc3c(c2=N)C(c2cccc(OC)c2)c2c(ccc4ccccc24)O3)cc1 (stereo not given)	inactive
Cn1c2cc(Br)sc2c2cnn(Cc3c(F)cccc3Cl)c(=O)c21	inactive
CCOc1ccc(C(=O)Nc2ccc(-c3nc4ccccc4[nH]3)cc2)cc1	inactive
COc1ccc(C2=Nn3c(nnc3-c3cccc(OC)c3OC)SC2)cc1	inactive

Compound	Potency
O=C1CCCC2=C1C1(CCC1)N=C(Nc1nc3ccccc3o1)N2	inactive
CCC(=O)NC(C)c1cc(Cl)c2cccnc2c1O (stereo not given)	inactive
Cc1c(P(=S)(c2ccccc2)c2ccccc2)c2ccccc2n1C(=O)NCc1ccc(F)cc1	inactive
COc1ccc(C2=Nn3c(nnc3-c3ccc(OC)cc3)SC2)cc1	inactive
O=C(OCC#CCSc1nnc(-c2cccc3ccccc23)o1)c1ccsc1	inactive
Cc1occc1-c1ccc2ncnc(NCc3ncc[nH]3)c2c1	inactive
Cc1ccc(-c2ccc(=O)n(CC(=O)NCCc3cnc[nH]3)n2)cc1	inactive
CNc1sc(-c2cccc3ccccc23)nc1C(=O)OC	inactive
CC(C)N1CCc2c(sc(NC(=O)Cc3ccccc3)c2-c2nc3ccccc3s2)C1	28.2 µM (active)
Cc1cc2c(s1)c1cnn(Cc3ccc(Cl)c(Cl)c3)c(=O)c1n2C	inactive
c1nc(NCC2CCCCC2)c2cc(-c3ccc4c(c3)OCO4)ccc2n1	inactive
Cc1ccc(C)n1-c1cccc(-c2nn[nH]n2)c1	inactive
Cc1ccccc1-c1nc(NCc2ccc(-c3cccnc3)cc2)c2ccccc2n1	inactive
CCOC(=O)c1c(CNCc2ccccc2F)c2sc(C)cc2n1C	inactive
Cc1ccc(NS(=O)(=O)c2cccc(F)c2)cc1C	inactive
COc1ccc(C2=Nn3c(nnc3-c3cccc(OC)c3)SC2)cc1	inactive
O=c1c2ccccc2nc2sc(Nc3ccc4c(c3)CNC4)nn12	inactive
Fc1cc(Nc2nc(-c3ccncc3)nc3ccccc23)ccc1-c1cccc(OC(F)(F)F)c1	inactive
COc1ccc(C2Nc3ccccc3C(=O)N2Cc2ccc(C)o2)cc1COc1c(C)cccc1C (stereo not given)	inactive
CCOC(=O)c1cccc(NC(=O)Nc2nnc(-c3ccncc3)s2)c1	inactive

Reference: PubChem BioAssay (NCATS)
